Screening results (PubChem BioAssay)
IL1B secr inh – inflammasome signaling inhibition, IL-1 beta readout. AID 743279. activity change, % at 57.5 µM. hit rate 4.7% among 360,000. THP-1 LPS/ATP IL-1B secretion, AlphaLISA, 16 h; active compounds read low; in the data active means activity change below about -50%; inconclusive means mostly about -30% to -49%; further: on the % scale 0 is the no-effect control and ±100 the full control effect
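THP-1 cells pretreated 1 hr with compounds (up to 57.5 uM final), then stimulated with LPS (250 ng/mL final) plus ATP (1.25 mM final); secreted IL-1B measured by AlphaLISA after 16 hr, decreased signal indicating inhibition.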
RORgamma inh – inhibitors of mouse ROR gamma transcriptional activity; hit rate 5.4% among 310,000; P51450; Potency, µM (top dose mostly 53.6 µM), for the others: at the highest dose activity change, negative = inhibition, hits mostly inhibitors; Drosophila S2 Gal4-RORgamma UAS-luciferase reporter, 20 h; further: potency means the concentration at half of the fitted maximal effect; on the % scale 0 is the no-effect control and ±100 the full control effect; nearly all actives have a fitted effect of over 60% in size
Target sequence (P51450 whole entry, looked up, the tested form may be a part): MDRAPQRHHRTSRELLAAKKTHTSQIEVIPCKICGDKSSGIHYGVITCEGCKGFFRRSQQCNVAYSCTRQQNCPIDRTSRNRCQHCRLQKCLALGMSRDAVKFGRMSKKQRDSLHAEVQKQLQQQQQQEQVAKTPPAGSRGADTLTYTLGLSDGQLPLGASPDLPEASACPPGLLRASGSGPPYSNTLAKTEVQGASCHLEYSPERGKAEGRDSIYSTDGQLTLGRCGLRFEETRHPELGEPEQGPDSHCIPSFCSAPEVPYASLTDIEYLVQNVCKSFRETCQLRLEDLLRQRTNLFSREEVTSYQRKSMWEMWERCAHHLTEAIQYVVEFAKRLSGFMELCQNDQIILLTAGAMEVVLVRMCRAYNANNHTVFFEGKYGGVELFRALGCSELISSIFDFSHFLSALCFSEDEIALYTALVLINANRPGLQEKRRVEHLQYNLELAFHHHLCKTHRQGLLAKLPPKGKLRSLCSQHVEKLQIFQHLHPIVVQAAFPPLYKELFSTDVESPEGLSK
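Using a luciferase readout, inhibitors were identified by reduced reporter activity in Drosophila cells coexpressing a copper-inducible Gal4–ROR gamma fusion and UAS-driven Photinus luciferase, incubated 20 hr after 700 uM copper sulfate.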
MCF10A rerep – DNA re-replication induction in MCF 10a cells | MCF 10A DNA re-replication, Hoechst nuclear intensity, 48 h | Potency, µM (highest dose often 46.1 µM), for the others: at the highest dose activity, positive = re-replication, usual class: activators | hit rate 2.9% among 350,000; further: potency means the concentration at half of the fitted maximal effect; % of control where 0% means no effect; nearly all actives have a fitted effect of over 50% in size
SW480 rerep – inducers of DNA re-replication in SW480 colon cancer cells. SW480 DNA re-replication, Hoechst DNA content imaging, 48 h. Potency, µM (titrated, usually from 46.1 µM), without a hit: at the highest dose re-replication activation, usual class: activators. hit rate 1.8% among 340,000. AID 624297; further: potency means the concentration at half of the fitted maximal effect; % of control where 0% means no effect; nearly all actives have a fitted effect of over 55% in size
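Quantitative HTS format with DMSO vehicle controls; 48 hr drug incubation at 37 C, then 40 min Hoechst staining and scanning imager measurement at 405 nm excitation.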
VP16 counter – Gal4-VP16 reporter inhibition counter-screen | Potency, µM (highest dose often 53.6 µM), inactives show at the top dose activity, negative = inhibition, hits mostly inhibitors | Drosophila S2 Gal4-VP16 UAS-luciferase, luminescence, 20 h | hit rate 3.5% among 310,000;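 further: Gal4-VP16 expression switched on by copper sulfate through the metallothionein promoter; potency means the concentration at half of the fitted maximal effect; on the % scale 0 is the no-effect control and ±100 the full control effect; nearly all actives have a fitted effect of over 50% in size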
* hit, by the source's call; ? = inconclusive; / = no result given; [ ] = remark or other dose. In the library only some 11% were active in any assay of this set; here they are far more common. Unless noted, the call rests on the fitted dose curve; in most records, active means well fitted curve in the direction sought with a large enough effect; inconclusive means small, poorly fitted or top-dose-only effect, or another doubt; inactive means no such curve, though single readings can be large; an effect the other way counts as inactive or inconclusive.

SMILES | IL1B secr inh | RORgamma inh | MCF10A rerep | SW480 rerep | VP16 counter
COc1ccc(N2C(=O)/C(=C\c3ccco3)N=C2SCC(=O)NC(C)(C)C)cc1Cl | ? | ? | -62% | ? | ?
CCN(CC)S(=O)(=O)c1cc(NC(=O)COC(=O)c2c(C)noc2C)ccc1C | -50* | / | 3% | ? | /
CSCCOC(=O)c1[nH]c2c(c1C)C(=O)CC(c1ccco1)C2 (stereo not given) | 53 | ? | ? | 1.3µM* | 3%
COc1ccc2nc(C)cc(SCC(=O)N/N=C/c3c(OC)ccc4ccccc34)c2c1 | 21 | ? | -8% | -6% | ?
CC(C)NC(=O)/C(C#N)=C/c1cccc(NC(=O)c2ccccc2Cl)c1 | -104* | ? | ? | ? | ?
Cc1nc2ccccc2n1CC(=O)NCc1ccccc1 | 2 | -30% | -6% | 1% | 6.3µM*
CCCCOC(=O)c1ccc(NC(=O)C(=O)CC(=O)c2ccc(OC)cc2)cc1 | -4 | -41% | 15µM* | 0% | ?
COC(=O)[C@]12CCCCC=C1N(Cc1ccc3c(c1)OCO3)C(=O)[C@H](CC(=O)NCCCCc1ccccc1)C2 | -55* | / | / | / | /
CNC1C(O)[C@@H]2OC(O[C@@H]3C(O)C(O)C(N)C[C@H]3N)C(N)C[C@H]2O[C@H]1O[C@@H]1OC(CO)C(N)C(O)C1O (stereo not given in full) | / | -7% | / | / | -5%
Fc1cccc(Cc2noc(CN3CCCCC3CCc3ccccn3)n2)c1 (stereo not given) | -79* | -7% | 11% | 5% | ?
Nc1c(C(=O)OCC(=O)Nc2cccc([N+](=O)[O-])c2)[nH]c(=O)[nH]c1=O | 15 | / | 1% | -2% | /
CSCCC(NS(=O)(=O)c1cccc(C(F)(F)F)c1)C(=O)N(C)CCOc1ccc(Cl)cc1 (stereo not given) | -57* | / | ? | 5.8µM* | /
CCN(CC)CCNc1ccnc2cc(Cl)ccc12 | -56* | -10% | ? | ? | -5%[0.365 µM]
C/C(=N\NC(=O)c1cccs1)c1c(O)cc(C)oc1=O | 1 | 4.5µM* | -1% | 20% | 5µM*
COc1cccc(NC(=O)COC(=O)c2nc3nccc(C)n3n2)c1 | 2 | 32% | -2% | -1% | -17%
CCC1=C2CC[C@H]3C(=O)N(CC)C(=O)[C@H]3[C@H]2[C@@]2(C)C(=NCCc3c[nH]c4ccccc34)OC(=O)N2C1=O | / | 8% | / | / | 6%
Cc1nc2c3ccccc3nc(NNC(=O)CCC(=O)NCCC(C)C)n2n1 | 15 | -4% | 3% | 2% | 3%
O=C(Cc1ccc(Cl)cc1)NCC(=O)N1CCCCCC1 | -5 | / | -12% | ? | /
C=CCSc1nsc(NC(=O)Nc2ccc(F)cc2)n1 | -88* | ? | ? | 156% | 3.5µM*
CC1CCCN(CCCOc2ccc(Br)cc2Cl)C1 (stereo not given) | -90* | 28% | ? | ? | 11%
O=C(NCc1ccccn1)Nc1ccc(Br)cc1Cl | ? | 37% | 0% | -2% | -2%
Cc1ccc(C(C(=O)NC2CCCC2)N(C(=O)Cc2cccs2)c2ccc3c(c2)OCCO3)cc1 (stereo not given) | -58* | -33% | 4% | ? | 2%
O=C1CN(C(=O)Cn2ncc(Cl)c(Cl)c2=O)c2ccccc2N1 | -106* | 11µM* | 1.8µM* | 14% | ?
COc1ccccc1CNC(=O)C1CCN(S(=O)(=O)c2ccc3c(c2)CC(C)N3C(C)=O)CC1 (stereo not given) | 29 | 0% | -1% | -3% | -4%
COc1cccc2c1C(CCCC(=O)O)CCC2 (stereo not given) | 111 | / | -1% | -5% | /
SMILES | IL1B secr inh | RORgamma inh | MCF10A rerep | SW480 rerep | VP16 counter
CCOC(=O)c1sc(NC(=O)CCN2CCCCCC2)c(C(=O)OCC)c1C | -99* | 11µM* | ? | ? | ?
Nc1ncnc2c1ncn2[C@@H]1O[C@H](CNCc2ccc(OCC(=O)Nc3nccs3)cc2)[C@@H](O)[C@H]1O | 3 | / | -29% | -1% | /
CCOC(=O)c1c(CSc2ccc(C)cc2)n(C)c2cc(Br)c(O)c(CN(C)C)c12 | 0 | -33% | ? | 15% | 3%
COc1ccccc1CCn1c(=O)c(C)nc2cncnc21 | / | -15% | / | / | 0%
Cc1cccc(N2CCN(C(=O)c3ccc(Cl)c(S(=O)(=O)NCc4ccco4)c3)CC2)c1C | 13 | ? | 16µM* | ? | 7%
CCOC(=O)C1(C)CCCN(C(=O)c2cc(C#N)cs2)C1 (stereo not given) | 0 | / | / | / | /
CN1CCN(CCCCC(=O)c2ccccc2)CC1 | 31 | 15% | ? | -3% | 2%
O=C(c1ccc(N2CCCC2)c([N+](=O)[O-])c1)N1CCN(S(=O)(=O)c2ccccc2)CC1 | ? | / | 4% | -10% | /
C[C@@H](CO)[C@H](/C=C/c1ccccc1)CCO[Si](c1ccccc1)(c1ccccc1)C(C)(C)C | / | 11% | / | / | 5%
Cc1cc2cc(CNC(=S)NC3CCCCC3)ccc2n1C | -5 | 14µM* | 29% | ? | ?
CCOC(=O)C(NC(=O)C1C(C)N1S(=O)(=O)c1ccc(C)cc1)C(=O)OCC (stereo not given) | 3 | -7% | -5% | -9% | 1%
O=C(Nc1nnc(-c2ccccn2)o1)c1ccc(Br)cc1 | 21 | 0.63µM* | 29% | -2% | 0.63µM*
CCCCNc1nc(C)nc2c1nc(-c1ccccc1)n2C1CCN(Cc2ccccc2)C1 (stereo not given) | / | 11µM* | / | / | -12%
COc1ccc(C(=O)Nc2ccc(OCC(F)(F)C(F)F)c(C(F)(F)F)c2)cc1OC | -23 | ? | 14% | 1%[9.22 µM] | -11%
O=C(c1ccc([N+](=O)[O-])o1)N1CCc2ccccc21 | ? | -35% | 9.2µM* | 21µM* | 16%
Cc1ccc(Cl)cc1NC(=O)CNC(=O)N1CC(=O)Nc2ccccc21 | 17 | 3% | -1% | 29µM* | 4%
S=C(Nc1ccccc1Cl)Nc1ccc(Cl)cc1Cl | -10 | -35% | 10% | -15% | 1%
CC(C)n1c(=S)[nH]c2cc(Cl)ccc21 | 19 | ? | 0% | -6% | 20µM*
CCn1c(SCC(=O)N/N=C/C=C\c2ccccc2[N+](=O)[O-])nnc1-c1ccccc1 | 1 | 28% | 17% | 11% | -8%
Cc1ccccc1NC(=S)NCCc1c[nH]c2ccccc12 | -9 | 7.9µM* | 8% | 8% | 11µM*
CC(=O)c1nn(-c2cccc(Br)c2)cc1C(=O)c1ccccc1 | -5 | ? | ? | -7% | ?
CSc1nc(N(C)NC(=O)c2ccc(F)cc2)c2ccccc2n1 | 75 | ? | 1.8µM* | 2.3µM* | 6%[0.365 µM]
COc1ccc(S(=O)(=O)N(C)C[C@H]2Oc3ccc(NS(=O)(=O)c4cccs4)cc3C(=O)N([C@H](C)CO)C[C@@H]2C)cc1 | -21 | / | 3.3µM* | ? | /
O=C(Nc1cccc(-c2ccc(N3CCCCC3)nn2)c1)C(F)(F)F | -14 | 6.3µM* | 2% | -11% | 10µM*
